Laboratory results: the supplement of paper PMC7380943
Structures can show the parent of a compound that is named as a salt.

Each compound was assayed on CLZ3 (HCA2 human fibroblast dual HR-NHEJ reporter) (assay: HR repair efficiency (tdTomato+ cells) relative to control (log10 fold); higher = more homologous recombination). Conditions: 5 µM; doxycycline 0.5 ug/mL.
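Note: compound given one day before doxycycline, which switches on I-SceI endonuclease expression to create double-strand breaks within the integrated reporter.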

Going from O=c1ccc2cc3ccoc3c(O)c2o1 [Xanthotoxol] to O=C1C=CC(=O)c2c(O)cccc21 [Juglone], the “HR repair efficiency (log10)” value falls from -0.0752 to -0.281.

COc1cc(C2OCC3C(c4cc(OC)c(O[C@@H]5O[C@H](CO)[C@@H](O)[C@H](O)[C@H]5O)c(OC)c4)OCC23)cc(OC)c1O[C@H]1O[C@@H](CO)[C@H](O)[C@@H](O)[C@@H]1O (stereo not given in full) [Eleutheroside E] and CC(C)=CCC[C@@](C)(O)[C@H]1CC[C@]2(C)[C@@H]1[C@H](O)C[C@@H]1[C@@]3(C)CC[C@H](O[C@@H]4O[C@H](CO)[C@@H](O)[C@H](O)[C@H]4O)C(C)(C)[C@@H]3CC[C@]12C [R-Ginsenoside Rh2] are within 0.2 log units of each other in “HR repair efficiency (log10)” value: -0.0597 for the first, -0.111 for the second.

C=C[C@H]1CN2CC[C@]3(C(=O)Nc4ccccc43)[C@@H]2C[C@@H]1/C(=C\OC)C(=O)OC [Corynoxeine] and CC[C@H]1CN2CC[C@@]3(C(=O)Nc4ccccc43)[C@@H]2C[C@@H]1/C(=C\OC)C(=O)OC [Isorhynchophylline] are within 0.2 log units of each other in “HR repair efficiency (log10)” value: -0.139 for the first, -0.0739 for the second.

First: Oc1cc(O)cc(/C=C/c2ccc(O)cc2O)c1 [Oxy-Resveratrol]
Second: COc1c(C)c(O)cc2[o+]c(-c3ccccc3)ccc12.[O-][Cl+3]([O-])([O-])[O-] [Dracorhodin perochlorate]
The “HR repair efficiency (log10)” value of the first is lower: -0.164 for the first, 0.0436 for the second.

O=C1CCC[C@@H]2[C@H]3CCCN4CCC[C@@H](CN12)[C@@H]34 [Matrine] and C[C@H]1CCC2N(C1)C[C@H]1C3CC4[C@@H](CC(=O)C5C[C@@H](O)CC[C@@]54C)C3CCC1[C@]2(C)O (stereo not given in full) [Peiminine] are within 0.2 log units of each other in “HR repair efficiency (log10)” value: -0.0371 for the first, 0.0963 for the second.

O=C(O)[C@@H]1[C@H](C(=O)O)[C@H]2CC[C@@H]1O2 [Endothall Disodium Salt] and CN1[C@@H]2C[C@@H](OC(=O)[C@H](CO)c3ccccc3)C[C@H]1[C@@H]1O[C@@H]12 [Scopolamine Hydrobromide] are within 0.2 log units of each other in “HR repair efficiency (log10)” value: 0.143 for the first, -0.0275 for the second.

COC[C@@]12CC[C@H](OC)[C@]34C([C@H]([C@H](OC)[C@H]13)[C@]1(O)[C@H]3[C@@H](OC(=O)c5ccccc5)[C@](O)(C[C@H]34)[C@@H](OC)[C@@H]1O)N(C)C2 [Benzoylhypaconine] and CCN1C[C@]2(COC)[C@H](O)C[C@H](OC)[C@]34C1[C@H]([C@H](OC)[C@H]23)[C@@]1(OC(C)=O)C[C@H](OC)[C@@]2(O)C[C@@H]4[C@@H]1[C@H]2OC(=O)c1ccccc1 [Indaconitine] are within 0.2 log units of each other in “HR repair efficiency (log10)” value: 0.00783 for the first, 0.112 for the second.

C[C@@]12C[C@@H](c3ccoc3)OC(=O)[C@@H]1CC[C@]1(C)[C@H]2[C@@H]2C=C[C@@]1(O)C(=O)O2 [Columbin] and C/C1=C\C2C(CCC3(CO3)C(O)C3C(O)C(C)CC3(O)C1=O)C2(C)C (stereo not given) [6,17-Epoxylathyrol] are within 0.2 log units of each other in “HR repair efficiency (log10)” value: -0.0272 for the first, 0.0115 for the second.

COC1=C[C@@H]2[C@@H]3Cc4ccc(OC)c(O)c4[C@]2(CCN3C)CC1=O [Sinomenine] and COc1cc2c3c(c1OC)-c1ccccc1C[C@H]3N(C)CC2 [Nuciferine] are within 0.2 log units of each other in “HR repair efficiency (log10)” value: 0.274 for the first, 0.137 for the second.

N#CCc1ccc2c(c1)OCO2 [Homopiperonylonitrile] and CNCC(O)c1ccc(O)cc1 (stereo not given) [Synephrine] are within 0.2 log units of each other in “HR repair efficiency (log10)” value: 0.127 for the first, 0.108 for the second.

CC(=O)[C@]1(O)CC[C@@]2(O)[C@]1(C)[C@H](OC(=O)/C=C(\C)C(C)C)C[C@@H]1[C@@]3(C)CC[C@H](O)CC3=CC[C@]12O [Caudatin] and CCN1C[C@]2(COC)[C@H](O)C[C@H](OC)[C@]34C1[C@H]([C@H](OC)[C@H]23)[C@]1(O)[C@H]2[C@@H](O)[C@](O)(C[C@H]24)[C@@H](OC)[C@@H]1O [Aconine] are within 0.2 log units of each other in “HR repair efficiency (log10)” value: -0.0376 for the first, 0.0705 for the second.

C=C(C)C1CC=C(C=O)CC1 (stereo not given) [Perillaldehyde] and CCN1CC2(COC)CCC(O)C34C5CC6C(OC)CC(O)(C5C6O)C(C(OC)C23)C14 (stereo not given) [Bullatine B] are within 0.2 log units of each other in “HR repair efficiency (log10)” value: -0.104 for the first, 0.0659 for the second.

CCN1C[C@]2(COC)CC[C@H](OC)[C@]34C1[C@H](C[C@H]23)[C@@]1(O)C[C@H](OC)[C@H]2C[C@@H]4[C@@H]1[C@H]2O [Talatisamine] and CCCC[N+]1(C)[C@@H]2C[C@@H](OC(=O)[C@H](CO)c3ccccc3)C[C@H]1[C@@H]1O[C@@H]12 (stereo not given in full) [Scopolamine Butylbromide] are within 0.2 log units of each other in “HR repair efficiency (log10)” value: 0.0585 for the first, 0.0357 for the second.

First: C/C=C/C#CC#C/C=C/c1ccco1 [Atractylodin]
Second: C=C[C@@H](O)C#CC#C[C@@H](O)/C=C\CCCCCCC [Falcarindiol]
The “HR repair efficiency (log10)” value of the first is higher: 0.114 for the first, -0.13 for the second.

CN[C@@H](C)[C@H](O)c1ccccc1 [Ephedrine hydrochloride] and C=CCSSCC=C [Garlicin] are within 0.2 log units of each other in “HR repair efficiency (log10)” value: -0.0579 for the first, -0.0428 for the second.
